This is a sample that favours compounds with a hit; in the whole collection about 17% have one here.
ATXN2 expr inh = inhibitors of ATXN2 expression; HEK-293 ATXN2-luciferase reporter, luminescence, 24 h; AID 1745845; 360,000 compounds, 0.72% hits; Potency, µM (top dose mostly 57 µM), hits mostly inhibitors; note: nearly all actives have a fitted effect of over 55% in size
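qHTS (up to 57 uM final) was run with 24 h compound exposure of reporter cells at 37 °C. Each well was multiplexed: SteadyGlo luminescence measured ATXN2-luciferase expression after a fluorogenic Gly-Phe-AFC viability readout (25 uM final).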
HepG2 viability = kills HepG2 cells in TGF-b inhibitor counter-screen. AID 588856. HepG2 CAGA-GFP viability, ATP luminescence, 18 h. 410,000 compounds, 0.76% hits. Potency, µM (series often up to 46.1 µM), usual class: cytotoxic
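CellTiter-Glo luminescence gave cytotoxicity after 18 hours at 37 degrees C. The cells were HepG2 CAGA-GFP in 1% FBS DMEM, stimulated with 500 pg/mL TGF-beta after compound addition. %Activity was normalised to no-cell wells (complete cell-killing) and DMSO (no toxicity), and curves were fitted and classified.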
TGFb SMAD3 inh = blocks TGF-b signaling; HepG2 CAGA-GFP TGF-b/SMAD3 reporter, GFP fluorescence, 18 h; TGF-beta stimulated, 500 pg/mL final; Potency, µM (doses to about 46.1 µM), usual class: inhibitors; 410,000 compounds, 1.2% hits; note: nearly all actives have a fitted effect of over 65% in size
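Inhibition was scored as loss of TGF-beta-induced (500 pg/mL final, 18 hours, 37 degrees C) GFP in HEPG2 cells carrying a CAGA-GFP reporter, in DMEM with 1% FBS. Well GFP was summed per cell; Activity was normalised to unstimulated and stimulated DMSO wells, then concentration-response fitting.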
S2 tox = cell viability loss in ATXN counter-screen; S2 cells (HEK-293 line with an ATXN2-luciferase reporter) viability, CellTiter-Fluor protease fluorescence, 24 h; Potency, µM (top dose mostly 56.7 µM), usual class: cytotoxic; 400,000 compounds, 0.49% hits; AID 651635; note: nearly all actives have a fitted effect of over 40% in size
DT40 TDP1 CPT = DT40-hTDP1 cell growth loss with CPT; chicken DT40 Tdp1-/-;hTDP1 cells + 20 nM CPT, ATP luminescence, 48 h; Potency, µM (top dose mostly 46.2 µM), hits mostly inhibitors; 420,000 compounds, 12% hits; AID 686979; note: nearly all actives have a fitted effect of over 55% in size
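Chicken DT40 Tdp1-/- cells stably complemented with human TDP1 were seeded at 400 cells/well in medium containing 20 nM camptothecin, exposed to pin-transferred compounds, and grown at 37 °C for at least 48 hr. Viability was read as ATP luminescence.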
TDP1 cell noCPT = qHTS for Inhibitors of human tyrosyl-DNA phosphodiesterase 1 (TDP1): qHTS in cells in absence of CPT. DT40 Tdp1-/- hTDP1 cells, no CPT, ATP luminescence, 48 h. Potency, µM (series often up to 46.2 µM), hits mostly inhibitors. 420,000 compounds, 15% hits. AID 686978, 2013; note: nearly all actives have a fitted effect of over 55% in size
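Seeded 400 DT40-hTDP1 cells/well (vehicle DMSO, no 20 nM CPT); pinned compounds; ≥48 hr at 37 °C; CellTiter-Glo luminescence as viability measure.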
Of the large screens only hits and unclear results are named; the others gave an inactive call. Calls come from the whole dose curve; as a rule, active = well fitted curve in the direction sought with a large enough effect; inconclusive = small, poorly fitted or top-dose-only effect, or another doubt; inactive = no such curve, though single readings can be large; an effect the other way counts as inactive or inconclusive.

O=C1CCC(C(=O)OC(C(=O)Nc2ccc([N+](=O)[O-])cc2Br)c2ccccc2)=NN1 (centres undefined)	DT40 TDP1 CPT inconclusive
COc1ccc(CNc2ncnc3nc[nH]c23)cc1OC	DT40 TDP1 CPT inconclusive (no result: ATXN2 expr inh, S2 tox)
C/C(=N/Nc1ccnc2cc(Cl)ccc12)c1ccc(N)cc1	TGFb SMAD3 inh inconclusive, S2 tox 25.1µM, DT40 TDP1 CPT 23.1µM, TDP1 cell noCPT 18.4µM
CC1=NN(C(=O)Cc2ccc([N+](=O)[O-])cc2)C(O)(c2cccnc2)C1 (centres undefined)	DT40 TDP1 CPT 18µM, TDP1 cell noCPT inconclusive
COc1ccc(S(=O)(=O)Nc2ccc3c(c2)C(=O)N([C@H](C)CO)C[C@H](C)[C@@H](CN(C)C(=O)Nc2ccc(C(F)(F)F)cc2)OCCCC[C@H](C)O3)cc1	S2 tox inconclusive, DT40 TDP1 CPT inconclusive, TDP1 cell noCPT 23µM
CCOC(=O)C1Nc2ccc(C(F)(F)F)cc2C2c3ccccc3CC12 (centres undefined)	ATXN2 expr inh 25µM, TGFb SMAD3 inh inconclusive, S2 tox inconclusive, DT40 TDP1 CPT 18µM, TDP1 cell noCPT 16µM
CCC1CCC2(CC1)NC(=O)N(CC(=O)Nc1ccc(OC)c(Cl)c1)C2=O (centres undefined)	TDP1 cell noCPT inconclusive (no result: ATXN2 expr inh)
COc1ccccc1OCCCCCc1c(C)n[nH]c1C	DT40 TDP1 CPT inconclusive, TDP1 cell noCPT inconclusive
COc1ccc(NC(=O)CCc2nnc3ccc(N4CCC(C)CC4)nn23)cc1	DT40 TDP1 CPT inconclusive, TDP1 cell noCPT inconclusive (no result: ATXN2 expr inh)
COC(=O)N/N=C/c1cc(Cl)c(OCc2ccc(F)cc2)c(OC)c1	S2 tox inconclusive, TDP1 cell noCPT inconclusive
O=C(NCCCNC(=O)c1cccs1)c1cccs1	DT40 TDP1 CPT 8.2µM, TDP1 cell noCPT 9.2µM
O=C(Nc1ccc2nc(-c3ccco3)c(-c3ccco3)nc2c1)N1CCCC1	TGFb SMAD3 inh inconclusive (no result: ATXN2 expr inh, S2 tox, DT40 TDP1 CPT, TDP1 cell noCPT)
CCOC(=O)c1c(Nc2ccc(OC)cc2)nnc(-c2ccccc2)c1-c1ccccc1	TGFb SMAD3 inh inconclusive, DT40 TDP1 CPT 23.1µM, TDP1 cell noCPT 23.1µM
CSc1ccc2c(c1)C(N1CCN(C)CC1)Cc1ccc(F)cc1S2 (centres undefined)	TGFb SMAD3 inh inconclusive, DT40 TDP1 CPT inconclusive, TDP1 cell noCPT 16.4µM (no result: ATXN2 expr inh)
CCN1C(=NCC(C)C)N[C@@H](c2cccc(C(F)(F)F)c2)C(C(=O)OC)=C1C	DT40 TDP1 CPT inconclusive, TDP1 cell noCPT 21µM
CCCn1c(SCC(=O)Nc2nnc(C)s2)nnc1C1CC1	none
COc1ccc(C)cc1NC(=O)C1CCN(C(=O)c2ccc(C(C)(C)C)cc2)CC1	DT40 TDP1 CPT inconclusive, TDP1 cell noCPT 18µM
CC(C)c1ccc(NC(=O)CCC(=O)NCc2ccco2)cc1	DT40 TDP1 CPT inconclusive, TDP1 cell noCPT inconclusive
Clc1ccc2c(N/N=C/c3ccccc3Br)ccnc2c1	ATXN2 expr inh inconclusive, S2 tox inconclusive, DT40 TDP1 CPT 7.31µM, TDP1 cell noCPT 2.91µM
Cc1c(C(=O)OC(C)C)sc(NC(=O)c2cnccn2)c1C(=O)OC(C)C	none
CCCCCCC(=O)NNC(=O)c1c(O)c2ccccc2n(CC)c1=O	DT40 TDP1 CPT inconclusive, TDP1 cell noCPT inconclusive
Cc1c(C(=O)Nc2cc(F)ccc2F)sc2nc3n(c(=O)c12)CCCCC3	DT40 TDP1 CPT inconclusive
CC(C)(C)c1ccc2c(c1)C(c1ccc3c(c1)OCO3)CC(=O)O2 (centres undefined)	none

Screening results (PubChem BioAssay)
